Inconclusive results are not listed. Active and inactive are the calls of the source. The call rests on the fitted dose curve; in most records, active means well fitted activation curve with a large enough effect; inconclusive means small, poorly fitted or top-dose-only effect; inactive means no such curve, though single readings can be large or run the other way.
Assay: qHTS assay for re-activators of p53 using a Luc reporter: Hit Validation with no p53 Expressed; on activity change, positive = activation: 0% is about no effect
Settings: p53-null cells, luciferase reporter counter-screen; series mostly up to 46.1 µM; activity change, positive = activation: at the top concentration
Method in brief: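 Counter-screen of primary hits in a cell line not transfected with p53, in Opti-MEM with 10% FBS; compounds at several concentrations (10 mM stock, 1:5; top 46.1 µM in well), 24 h at 37 deg C, 5% CO2. Luminescence read after 10 min with Amplite reagent.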
Potency means the concentration at half of the fitted maximal effect.

Structure (SMILES)	activity change, positive = activation	Potency
CC(C)(C)c1cc(-n2ccnc2)n2ncc(-c3ccc(Cl)cc3)c2n1	27.1% (inactive)	–
Cc1ccc(OCCCNCCO)c(Br)c1	61% (inactive)	–
COc1ccc(C2=NN(C(C#N)c3ccc(OC)cc3)C(c3ccccc3)C2)cc1 (centres undefined)	-12.3% (inactive)	–
O=C(CN1C(=O)COc2ccccc21)Nc1ccc(F)cc1	36.7% (inactive)	–
CC(/C=N/Nc1nc2ccccc2[nH]1)=C\c1ccccc1	–	116 nM (active)
Cc1ccc(C(=O)NCC(=O)N2CCCCCC2)cc1	39.6% (inactive)	–
CNC(=S)N/N=C(\C)c1ccc(N2CCOCC2)cc1	33.4% (inactive)	–
Cc1nn(-c2ccccc2)c(N)c1Sc1ccc([N+](=O)[O-])cc1	89.5% (inactive)	–
Fc1ccc(CCNC(=S)Nc2ccc(F)cc2)cc1	-12.1% (inactive)	–
Fc1ccccc1/C=C/c1ccc2ccccc2n1	-10.9% (inactive)	–
Cc1ccc(C)n1-c1cccc(NC(=O)c2ccccc2)c1	-22.5% (inactive)	–
O=C(CC1NC2CCCCC2NC1=O)Nc1ccc2c(c1)OCO2 (centres undefined)	-8.77% (inactive)	–
COc1ccc(S(=O)(=O)NC2CC(C)(C)NC(C)(C)C2)c2ccccc12	9.79% (inactive)	–
Cc1cccc(NC(=O)c2oc3c(c2C)C(=O)CC(C)(C)C3)n1	-5.25% (inactive)	–
C/C(=N\NC(=O)c1ccccc1)c1ccc(NC(=O)c2cccs2)cc1	-38.4% (inactive)	–
C(=C\c1nc(-c2ccccc2)no1)/c1ccccc1	21.9% (inactive)	–
Cc1ccc(C(=O)OC(C)C(=O)Nc2ccc3c(c2)OCO3)c(O)c1 (centres undefined)	-29.5% (inactive)	–
CCSc1nnc(SCC(=O)NC2CCCCC2)s1	-56% (inactive)	–
O=C(CSc1nc2ccccc2c(=O)[nH]1)c1ccc(O)c(O)c1	-15.6% (inactive)	–
O=C(NCC(=O)N1CCN(c2ncccn2)CC1)c1ccc(F)cc1	-6.5% (inactive)	–

Structure (SMILES)	activity change, positive = activation	Potency
CCCCn1c(/C=N/Nc2nc3ccccc3[nH]2)nc2ccccc21	87% (inactive)	–
Cc1ccc2nc(-c3ccc(NC(=O)CN4C(=O)c5ccccc5C4=O)cc3)sc2c1	44.7% (inactive)	–
CCOc1ccc(NS(=O)(=O)c2ccc(C(=O)NC3CCN(Cc4ccccc4)CC3)cc2)cc1	-28.9% (inactive)	–
CCOC(=O)c1cc(-c2ccccc2)sc1NC(=O)CC	-51.7% (inactive)	–
Cc1ccc(NC(=O)NC(=O)CN2CCC(C(N)=O)CC2)c(C)c1	80.7% (inactive)	–
CCCCC(=O)NC(c1ccc(Cl)cc1Cl)c1ccc2cccnc2c1O (centres undefined)	73.7% (inactive)	–
COc1ccc(C(=O)N/N=C(\C)c2ccccn2)cc1OC	-5.69% (inactive)	–
COc1ccc(C(C#N)N2N=C(c3ccccc3)CC2c2ccccc2)cc1OC (centres undefined)	-24.4% (inactive)	–
CCOC(=O)c1ccc(N2Cc3ccccc3C2=NC(=O)c2cccs2)cc1	40.9% (inactive)	–
NC(=O)c1cc2ccc(O)cc2oc1=Nc1ccccc1	0.331% (inactive)	–
O=C(Nc1nc(-c2ccco2)c(-c2ccco2)s1)c1ccc(F)cc1F	-21.9% (inactive)	–
Cc1cccc(Nc2cc(=O)[nH]c(=O)[nH]2)c1C	-22.6% (inactive)	–
CCOc1ccc(S(=O)(=O)c2c(C(=O)c3ccc(C)cc3)cnc3cc4c(cc23)OCCO4)cc1	-4.04% (inactive)	–
COc1cc(C(=S)N2CCOCC2)ccc1OC(=O)c1ccccc1C	29.9% (inactive)	–
O=c1nc2sc3ccccc3n2c(=O)n1-c1cccc(Cl)c1	64.5% (inactive)	–
Cc1nc(NC(=O)c2csc3ccccc23)sc1C	-13.5% (inactive)	–
Cc1ccc(NC(=O)COc2ccc3c(c2)OCO3)c(Cl)c1	14.4% (inactive)	–
Cc1ccc(C(=O)c2c3ccc([N+](=O)[O-])cc3[n+]([O-])n2CCCN)cc1	-18% (inactive)	–
COc1ccc(-c2coc3cc(O[C@@H]4O[C@H](CO)[C@@H](O)[C@H](O)[C@H]4O)ccc3c2=O)cc1	8.1% (inactive)	–
